Experiment [1] in a line: ATG_NFI_CIS: Attagene CIS-FACTORIAL HepG2 Assay for human Nuclear Factor I (NFI) (AID 2282989). The settings on record: HepG2 cis-regulatory reporter, NFI response element transcription; actives raise or lower the signal. The method, boiled down: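 After transient transfection of HepG2 with cis-promoter reporter constructs and 24 h dosing, RNA is reverse-transcribed, amplified, 6-FAM end-labelled and HpaI-digested before capillary analysis. Bidirectional curve fitting against DMSO.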

Experiment [2] addresses Myc proto-oncogene protein (Homo sapiens) (UniProt P01106). Description: ATG_Myc_CIS: Attagene CIS-FACTORIAL HepG2 Assay for human Myelocytomatosis (Myc) Proto-Oncogene Transcription Factor (AID 2282990). The settings on record: HepG2, Attagene cis-reporter transcription factor activity; actives raise or lower the signal. The method, boiled down:
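Fluorescence intensity of reporter-specific cDNA fragments, separated by capillary electrophoresis, gives the signal. Transfected HepG2 cells carrying cis-promoter reporter constructs are incubated with compound for 24 h; DMSO serves as baseline.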

A short description of experiment [3]: ATG_NF_kB_CIS: Attagene CIS-FACTORIAL HepG2 Assay for human Nuclear Factor Kappa B (NF-kB) (AID 2282991). The settings on record: HepG2 Attagene cis-factorial NF-kB reporter mRNA; actives raise or lower the signal. In outline: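 After 24 h compound incubation, transfected HepG2 cells yield total RNA; reporter cDNA is PCR-amplified, end-labelled with 6-FAM, HpaI-digested and analysed on a genetic analyser. Endogenous factor activity, DMSO-referenced bidirectional fit.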

Experiment [4] in a line: ATG_NRF2_ARE_CIS: Attagene CIS-FACTORIAL HepG2 Assay for human Nuclear Factor Erythroid 2 Related Factor 2 (NFR2) response to Antioxidant Response Elements (ARE) (AID 2282992). The settings on record: HepG2 Attagene ARE/NRF2 reporter, transcription factor activity; actives raise or lower the signal. In outline:
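Cis-factorial assay: transfected HepG2 reporter library, 24 h dosing, mRNA readout via RT-PCR/CE; DMSO-referenced bidirectional analysis.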

Experiment [5] in a line: ATG_Oct_MLP_CIS: Attagene CIS-FACTORIAL HepG2 Assay for human Octamer-Binding Transcription Factor (Oct) (AID 2282993). To be noted: HepG2 Attagene cis-factorial Oct reporter, mRNA; actives raise or lower the signal. In outline:
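Cells of the HepG2 line express promoter-controlled reporter sequences whose mRNA levels, after 24 h treatment, are measured by RT-PCR and capillary electrophoresis. Increases and decreases are scored relative to DMSO.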

Experiment [6] concerns the target Cellular tumor antigen p53 (Homo sapiens) (UniProt P04637). Put plainly: ATG_p53_CIS: Attagene CIS-FACTORIAL HepG2 Assay for human p53 Transcription Factor (AID 2282994). The settings on record: HepG2 p53 cis-element reporter, Attagene mRNA; actives raise or lower the signal. The method, boiled down: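 Using HepG2 hepatoma cells carrying cis-acting multiplexed reporters, mRNA induction is detected after a 24 h exposure. Gain- and loss-of-signal responses are fitted relative to DMSO-treated cells.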

Experiment [7] concerns the target human Peroxisome Proliferator-activated Receptor alpha (PPARa), PPARA (gene 5465) (UniProt Q07869). Put plainly: ATG_PPARa_TRANS: Attagene TRANS-FACTORIAL HepG2 Assay for human Peroxisome Proliferator-activated Receptor alpha (PPARa) (AID 2283001; active = hit-call score of the fitted dose curve at least 0.9, where 1 is the maximum). The method, boiled down: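 Measures transcriptional activity of an exogenous chimeric PPARa-Gal4 protein in transiently transfected HepG2 cells after 24 h dosing. Reporter mRNA quantified via RT-PCR and capillary electrophoresis; DMSO served as negative control.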

The target in experiment [8] is human Peroxisome Proliferator-activated Receptor delta (PPARd), PPARD (gene 5467) (UniProt Q03181). Put plainly: ATG_PPARd_TRANS: Attagene TRANS-FACTORIAL HepG2 Assay for human Peroxisome Proliferator-activated Receptor delta (PPARd) (AID 2283002; active = hit-call score of the fitted dose curve at least 0.9, where 1 is the maximum). The method, boiled down:
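Fluorescence from capillary electrophoresis of labelled RT-PCR reporter fragments gives the signal; DMSO sets baseline. Cells: HepG2 transiently carrying GAL4-UAS reporter units plus chimeric nuclear receptor-Gal4 proteins, exposed to chemicals for 24 h.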

Experiment [9] concerns the target Nuclear receptor subfamily 1 group I member 2 (Homo sapiens) (UniProt O75469). Put plainly: ATG_PXR_TRANS: Attagene TRANS-FACTORIAL HepG2 Assay for human Pregnane X Receptor (PXR) (AID 2283008; active = hit-call score of the fitted dose curve at least 0.9, where 1 is the maximum). In outline: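 Fluorescence intensity of FAM-labelled, HpaI-digested reporter amplicons, separated by capillary electrophoresis, quantifies induction. HepG2 cells with PXR-Gal4 trans-reporter system were exposed 24 h; DMSO defines baseline.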

Experiment [10] addresses human Retinoic Acid Receptor gamma (RARg), RARG (gene 5916) (UniProt P13631). Put plainly: ATG_RARg_TRANS: Attagene TRANS-FACTORIAL HepG2 Assay for human Retinoic Acid Receptor gamma (RARg) (AID 2283009; active = hit-call score of the fitted dose curve at least 0.9, where 1 is the maximum). The method, boiled down: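 HepG2 cells transiently transfected with multiplexed reporter units expressing chimeric RARg-GAL4 and GAL4-UAS-driven reporters; 24 h compound exposure. Reporter mRNA quantified by RT-PCR with fluorescent labelling and capillary electrophoresis; gain-of-signal fitted relative to DMSO baseline.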

Experiment [11] has as its target Retinoic acid receptor alpha (Homo sapiens) (UniProt P10276). Description: ATG_RARa_TRANS: Attagene TRANS-FACTORIAL HepG2 Assay for human Retinoic Acid Receptor alpha (RARa) (AID 2283005; active = hit-call score of the fitted dose curve at least 0.9, where 1 is the maximum). The method, boiled down:
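HepG2 transiently transfected with multiplex GAL4-UAS reporter units including a human RARa–GAL4 chimera; 24 h compound exposure. Reporter mRNA quantified by RT-PCR, 6-FAM labeling and capillary electrophoresis; gain of signal versus DMSO.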

Experiment [12] has as its target Peroxisome proliferator-activated receptor gamma (Homo sapiens) (UniProt P37231). Put plainly: ATG_PPARg_TRANS: Attagene TRANS-FACTORIAL HepG2 Assay for human Peroxisome Proliferator-activated Receptor-gamma (PPARg) (AID 2283007; active = hit-call score of the fitted dose curve at least 0.9, where 1 is the maximum). The method, boiled down: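 Liver-derived HepG2 cells expressing an exogenous NR-Gal4 chimera alongside GAL4-UAS reporter genes; 24 h exposure. Fluorescence of reporter RT-PCR products, separated by capillary electrophoresis, gives mRNA induction relative to DMSO.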

Experiment [13] has as its target human RAR-related Orphan Receptor beta (RORb), RORB (gene 6096) (UniProt Q92753). Description: ATG_RORb_TRANS: Attagene TRANS-FACTORIAL HepG2 Assay for human RAR-related Orphan Receptor beta (RORb) (AID 2283010; active = hit-call score of the fitted dose curve at least 0.9, where 1 is the maximum). The method, boiled down: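 HepG2 cells were transiently transfected with multiplexed GAL4-UAS reporter units expressing chimeric nuclear receptor–GAL4 proteins, then dosed for 24 h. Reporter mRNA was quantified by RT-PCR with fluorescent labelling and capillary electrophoresis; gain of signal was fitted relative to DMSO.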

The target in experiment [14] is human Retinoic Acid Receptor beta (RARb), RARB (gene 5915) (UniProt P10826). Put plainly: ATG_RARb_TRANS: Attagene TRANS-FACTORIAL HepG2 Assay for human Retinoic Acid Receptor beta (AID 2283004; active = hit-call score of the fitted dose curve at least 0.9, where 1 is the maximum). The method, boiled down:
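HepG2 cells transiently transfected with multiplexed GAL4-UAS reporter units expressing chimeric NR–Gal4 fusions; 24 h compound exposure. Reporter mRNA quantified by RT-PCR, 6-FAM labelling, HpaI digestion and capillary electrophoresis; gain-of-signal fitted against DMSO baseline.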

SMILES strings stand for the structures. Records with an inconclusive call do not appear. Calls of active or inactive are those of the source. Rule for the calls, unless noted: active = hit-call score of the fitted dose curve at least 0.9, where 1 is the maximum; inactive = score below 0.9.

The AC50 is the midpoint of the concentration-response curve, whichever way the signal moves.

Retinoic acid receptor alpha (Homo sapiens), sequence (P10276 whole entry, looked up, the tested form may be a part): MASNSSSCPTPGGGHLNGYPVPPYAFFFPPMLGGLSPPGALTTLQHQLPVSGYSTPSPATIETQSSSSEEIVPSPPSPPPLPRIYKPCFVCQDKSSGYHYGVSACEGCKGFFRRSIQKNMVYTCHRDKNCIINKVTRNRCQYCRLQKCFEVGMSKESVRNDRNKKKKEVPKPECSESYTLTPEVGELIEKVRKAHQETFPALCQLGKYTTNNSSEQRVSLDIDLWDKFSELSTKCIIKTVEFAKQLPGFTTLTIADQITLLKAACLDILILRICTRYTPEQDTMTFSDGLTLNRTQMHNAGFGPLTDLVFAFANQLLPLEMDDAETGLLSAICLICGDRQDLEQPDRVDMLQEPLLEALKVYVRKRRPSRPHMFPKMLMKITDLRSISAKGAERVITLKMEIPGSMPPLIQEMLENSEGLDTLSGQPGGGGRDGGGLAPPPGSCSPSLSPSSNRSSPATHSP
Myc proto-oncogene protein (Homo sapiens), sequence (P01106 whole entry, looked up, the tested form may be a part): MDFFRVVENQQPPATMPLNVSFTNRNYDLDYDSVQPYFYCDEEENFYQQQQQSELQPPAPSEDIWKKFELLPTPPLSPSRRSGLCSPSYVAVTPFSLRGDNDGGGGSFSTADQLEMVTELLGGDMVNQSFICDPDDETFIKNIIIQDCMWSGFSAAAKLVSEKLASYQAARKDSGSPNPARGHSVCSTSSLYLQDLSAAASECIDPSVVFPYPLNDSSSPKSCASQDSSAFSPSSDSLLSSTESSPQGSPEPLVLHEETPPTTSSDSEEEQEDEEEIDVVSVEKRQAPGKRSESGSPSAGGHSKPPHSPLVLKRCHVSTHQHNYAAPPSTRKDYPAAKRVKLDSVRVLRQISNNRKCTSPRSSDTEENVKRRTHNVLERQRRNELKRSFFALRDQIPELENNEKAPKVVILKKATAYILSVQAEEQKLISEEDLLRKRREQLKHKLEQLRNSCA
human Retinoic Acid Receptor beta (RARb), RARB (gene 5915), sequence (P10826 whole entry, looked up, the tested form may be a part): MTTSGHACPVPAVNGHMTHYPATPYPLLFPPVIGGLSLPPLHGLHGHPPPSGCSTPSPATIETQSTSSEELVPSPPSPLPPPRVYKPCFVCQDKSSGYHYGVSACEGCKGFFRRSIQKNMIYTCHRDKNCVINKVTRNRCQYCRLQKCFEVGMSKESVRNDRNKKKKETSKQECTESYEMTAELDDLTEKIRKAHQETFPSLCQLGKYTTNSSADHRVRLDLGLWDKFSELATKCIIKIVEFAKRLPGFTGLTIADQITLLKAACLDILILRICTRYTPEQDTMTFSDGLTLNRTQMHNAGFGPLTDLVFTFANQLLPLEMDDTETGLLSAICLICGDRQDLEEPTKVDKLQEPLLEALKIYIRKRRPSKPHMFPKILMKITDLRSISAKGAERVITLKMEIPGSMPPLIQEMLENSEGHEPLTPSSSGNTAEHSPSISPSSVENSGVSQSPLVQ
human Peroxisome Proliferator-activated Receptor delta (PPARd), PPARD (gene 5467), sequence (Q03181 whole entry, looked up, the tested form may be a part): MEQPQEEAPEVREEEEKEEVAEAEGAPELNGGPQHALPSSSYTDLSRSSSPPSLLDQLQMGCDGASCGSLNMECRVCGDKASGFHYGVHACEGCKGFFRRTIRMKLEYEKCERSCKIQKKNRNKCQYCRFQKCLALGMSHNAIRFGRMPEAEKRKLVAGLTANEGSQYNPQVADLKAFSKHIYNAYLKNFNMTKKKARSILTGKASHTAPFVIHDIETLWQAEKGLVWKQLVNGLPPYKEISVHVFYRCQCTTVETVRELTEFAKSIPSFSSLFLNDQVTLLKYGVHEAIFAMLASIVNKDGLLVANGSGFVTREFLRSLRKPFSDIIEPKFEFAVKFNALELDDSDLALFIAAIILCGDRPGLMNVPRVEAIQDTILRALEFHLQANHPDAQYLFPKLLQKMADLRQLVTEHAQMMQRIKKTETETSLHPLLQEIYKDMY
Cellular tumor antigen p53 (Homo sapiens), sequence (P04637 whole entry, looked up): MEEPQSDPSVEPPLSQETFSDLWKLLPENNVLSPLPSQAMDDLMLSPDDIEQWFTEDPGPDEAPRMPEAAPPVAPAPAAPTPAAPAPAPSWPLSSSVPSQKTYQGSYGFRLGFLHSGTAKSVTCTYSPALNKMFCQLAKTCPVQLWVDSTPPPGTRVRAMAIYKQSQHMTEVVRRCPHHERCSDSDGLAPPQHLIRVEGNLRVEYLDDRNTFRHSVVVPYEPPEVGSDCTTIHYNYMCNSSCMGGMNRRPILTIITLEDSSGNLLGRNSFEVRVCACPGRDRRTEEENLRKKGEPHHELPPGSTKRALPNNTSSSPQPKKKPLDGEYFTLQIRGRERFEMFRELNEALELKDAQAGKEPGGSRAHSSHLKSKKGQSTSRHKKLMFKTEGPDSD
human RAR-related Orphan Receptor beta (RORb), RORB (gene 6096), sequence (Q92753 whole entry, looked up, the tested form may be a part): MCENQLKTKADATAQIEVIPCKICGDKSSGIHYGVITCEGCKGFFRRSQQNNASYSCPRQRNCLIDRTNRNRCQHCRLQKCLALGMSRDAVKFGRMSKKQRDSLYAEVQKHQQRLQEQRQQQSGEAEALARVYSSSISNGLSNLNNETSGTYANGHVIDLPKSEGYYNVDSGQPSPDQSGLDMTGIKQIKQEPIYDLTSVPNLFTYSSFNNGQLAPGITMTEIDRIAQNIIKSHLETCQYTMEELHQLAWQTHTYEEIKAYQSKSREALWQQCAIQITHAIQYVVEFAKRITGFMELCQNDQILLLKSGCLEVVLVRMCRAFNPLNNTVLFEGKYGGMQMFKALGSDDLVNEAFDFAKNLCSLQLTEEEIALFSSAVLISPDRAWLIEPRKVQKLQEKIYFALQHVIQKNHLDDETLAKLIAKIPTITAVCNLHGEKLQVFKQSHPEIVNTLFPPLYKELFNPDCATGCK
Nuclear receptor subfamily 1 group I member 2 (Homo sapiens), sequence (O75469 whole entry, looked up, the tested form may be a part): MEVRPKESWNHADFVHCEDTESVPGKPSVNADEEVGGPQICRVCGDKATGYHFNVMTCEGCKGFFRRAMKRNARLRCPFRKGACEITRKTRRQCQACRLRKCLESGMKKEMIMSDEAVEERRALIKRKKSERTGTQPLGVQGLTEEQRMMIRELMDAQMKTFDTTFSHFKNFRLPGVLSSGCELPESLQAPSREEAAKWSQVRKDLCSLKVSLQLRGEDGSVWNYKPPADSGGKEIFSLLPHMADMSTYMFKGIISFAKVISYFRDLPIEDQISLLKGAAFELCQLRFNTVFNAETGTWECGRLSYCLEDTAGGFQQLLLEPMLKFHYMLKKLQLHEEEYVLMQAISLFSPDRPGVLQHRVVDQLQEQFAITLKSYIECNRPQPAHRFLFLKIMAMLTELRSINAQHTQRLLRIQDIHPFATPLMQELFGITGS
human Retinoic Acid Receptor gamma (RARg), RARG (gene 5916), sequence (P13631 whole entry, looked up, the tested form may be a part): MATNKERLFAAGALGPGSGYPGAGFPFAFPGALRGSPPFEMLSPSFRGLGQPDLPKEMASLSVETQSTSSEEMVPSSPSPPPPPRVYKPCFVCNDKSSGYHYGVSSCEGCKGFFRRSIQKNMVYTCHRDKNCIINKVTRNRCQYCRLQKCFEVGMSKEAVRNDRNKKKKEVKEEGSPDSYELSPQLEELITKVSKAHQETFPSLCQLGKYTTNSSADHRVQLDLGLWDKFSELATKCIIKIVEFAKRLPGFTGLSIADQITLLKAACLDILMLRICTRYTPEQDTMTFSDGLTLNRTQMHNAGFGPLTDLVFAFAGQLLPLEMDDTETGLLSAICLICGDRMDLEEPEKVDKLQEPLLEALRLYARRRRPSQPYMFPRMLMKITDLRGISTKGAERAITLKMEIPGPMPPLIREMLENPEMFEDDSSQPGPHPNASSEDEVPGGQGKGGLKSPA
Peroxisome proliferator-activated receptor gamma (Homo sapiens), sequence (P37231 whole entry, looked up, the tested form may be a part): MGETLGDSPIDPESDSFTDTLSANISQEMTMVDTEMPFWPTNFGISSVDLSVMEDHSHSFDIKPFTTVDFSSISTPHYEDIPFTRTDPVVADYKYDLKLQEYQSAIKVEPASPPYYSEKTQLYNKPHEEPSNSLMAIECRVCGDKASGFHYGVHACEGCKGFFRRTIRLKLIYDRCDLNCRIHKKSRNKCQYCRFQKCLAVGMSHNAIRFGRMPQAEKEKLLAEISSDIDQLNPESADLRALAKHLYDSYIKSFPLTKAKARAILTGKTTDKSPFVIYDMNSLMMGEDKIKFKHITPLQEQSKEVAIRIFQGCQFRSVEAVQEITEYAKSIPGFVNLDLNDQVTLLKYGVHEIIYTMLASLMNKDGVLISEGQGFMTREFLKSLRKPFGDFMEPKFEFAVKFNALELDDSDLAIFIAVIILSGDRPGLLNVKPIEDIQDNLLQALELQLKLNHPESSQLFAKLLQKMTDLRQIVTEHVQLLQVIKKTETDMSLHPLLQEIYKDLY
human Peroxisome Proliferator-activated Receptor alpha (PPARa), PPARA (gene 5465), sequence (Q07869 whole entry, looked up, the tested form may be a part): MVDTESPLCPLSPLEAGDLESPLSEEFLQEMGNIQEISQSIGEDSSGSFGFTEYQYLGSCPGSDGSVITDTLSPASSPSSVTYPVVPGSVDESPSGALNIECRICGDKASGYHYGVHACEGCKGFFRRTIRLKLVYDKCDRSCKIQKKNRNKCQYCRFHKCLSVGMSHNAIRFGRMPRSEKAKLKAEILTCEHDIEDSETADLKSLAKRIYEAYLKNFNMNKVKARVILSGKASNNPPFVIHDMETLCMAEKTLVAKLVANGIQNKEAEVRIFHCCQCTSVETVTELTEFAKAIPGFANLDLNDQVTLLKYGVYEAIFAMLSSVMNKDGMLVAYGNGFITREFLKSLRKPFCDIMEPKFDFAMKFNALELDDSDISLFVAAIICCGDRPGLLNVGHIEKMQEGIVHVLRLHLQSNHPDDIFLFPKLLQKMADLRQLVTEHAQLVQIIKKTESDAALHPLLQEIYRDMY

Consider `Nc1c(Cl)cc(Cl)cc1[N+](=O)[O-]`, for which the compound was called inactive in experiment [1], in [2], in [3], in experiment [5], in experiment [6] and in experiment [7]. In addition, the compound was called inactive in experiment [8] and in experiment [10]. The AC50 is 41.5 µM (active) in [4] and 16.5 µM (active) in experiment [9].

Turning to `FC(F)(F)COCC(F)(F)F`, the result in experiment [1], in [2], in [3], in experiment [4], in [5] and in experiment [6] was inactive. The compound was classed as inactive in [7], in [11], in experiment [12], in [9] and in experiment [13].

For `CC1(C)COCN1`, the compound was classed as inactive in experiment [1], in [2], in experiment [3], in experiment [4], in experiment [5] and in experiment [6]. Moreover, the outcome in experiment [7], in experiment [14] and in [9] was inactive.

With `COc1cc([C@@H]2c3cc4c(cc3[C@@H](O[C@@H]3O[C@@H]5CO[C@@H](C)O[C@H]5[C@H](O)[C@H]3O)[C@H]3COC(=O)[C@H]23)OCO4)cc(OC)c1O`, the outcome in experiment [1], in [2], in experiment [3], in [4], in experiment [5] and in [6] was inactive. The result in experiment [7], in experiment [8], in experiment [12] and in experiment [13] was inactive.

On to `NCC1CCCC(CN)C1` (stereo unspecified), for which the call in experiment [1], in experiment [2], in [3], in [4], in [5] and in experiment [6] was inactive. Besides, the call in experiment [7], in experiment [8], in [12] and in experiment [9] was inactive.

As to `O=C(O)CNc1ccccc1`, the compound was classed as inactive in experiment [1], in experiment [2], in experiment [3], in experiment [4], in [5] and in [6]. Further, the compound was classed as inactive in [7], in experiment [14], in [12], in [10] and in experiment [13]. The AC50 in [9] is 27.3 µM (active).

For `COCCOC(=O)c1ccccc1C(=O)OCCOC`, the call in experiment [1], in experiment [2], in experiment [3], in [4], in experiment [5] and in [6] was inactive. Moreover, the result in experiment [7], in experiment [8], in [12] and in experiment [9] was inactive.

`Cc1c(OCC(F)(F)F)ccnc1CS(=O)c1nc2ccccc2[nH]1` (stereo unspecified): the result in experiment [1], in experiment [2], in [3], in [5], in [6] and in experiment [7] was inactive. The result in [8] was inactive. Moreover, the AC50 in experiment [4] was 49.1 µM (active); in experiment [12] it was 23.7 µM (active).

Turning to `OCCc1ccccc1`, the compound was classed as inactive in experiment [1], in experiment [2], in [3], in experiment [4], in experiment [5] and in [6]. The compound was called inactive in experiment [7], in experiment [14], in [11] and in experiment [9].

With `Cc1ncc[nH]1`, the call in experiment [1], in [2], in experiment [3], in [4], in experiment [5] and in [6] was inactive. The compound was classed as inactive in [7], in [8], in [12] and in experiment [9].

Take `CC1=NN(c2ccc(S(=O)(=O)O)cc2)C(=O)C1`: the call in experiment [1], in experiment [2], in experiment [3], in experiment [4], in [5] and in experiment [6] was inactive. Moreover, the compound was classed as inactive in [7], in [14], in experiment [11] and in experiment [10].

For the compound `O=C1CCCC=CCCCCCCCCCC1`, the outcome in experiment [1], in experiment [2], in [3], in [5], in experiment [6] and in experiment [7] was inactive. Also, in experiment [8], the result was inactive. Besides, the results for the AC50 in experiment [4], in experiment [12] and in experiment [9] were 45.7 µM (active), 66.8 µM (active) and 10.3 µM (active), respectively.

The values above are taken from PubChem BioAssay (EPA / NIEHS).
